# Source: PubChem
# Most compounds without a hit are left out; they make up all but 1.6% or so of the library.
# PERK inh: inhibitors of human PERK kinase; Q9NZJ5; CHO PERK-DD fusion, SEAP luminescence translation reporter; inhibition, % at 5.6 µM; 220,000 compounds, 0.17% hits;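 active means inhibition above the mean inhibition of all tested compounds plus 3 SD, set separately per screening campaign, cut at about 2.9% in these data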;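 further: PERK kinase domain activated by AP20187 dimerizer at 100 nM; 0% = DMSO with dimerizer and 100% = rapamycin at 8.4 µM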
# PABP1 MLLE inh: blocks PAM2 peptide binding to the PABP1 MLLE domain. inhibition, % at 20 µM. P11940. GST-MLLE / FITC-PAM2 fluorescence polarization. 360,000 compounds, 0.36% hits; in the data active means inhibition above about 35%, passing the limit was not always enough;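 further: plate controls were DMSO wells with GST-MLLE for no effect and wells lacking GST-MLLE protein for full effect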
# Target sequence (P11940 whole entry, looked up, the tested form may be a part): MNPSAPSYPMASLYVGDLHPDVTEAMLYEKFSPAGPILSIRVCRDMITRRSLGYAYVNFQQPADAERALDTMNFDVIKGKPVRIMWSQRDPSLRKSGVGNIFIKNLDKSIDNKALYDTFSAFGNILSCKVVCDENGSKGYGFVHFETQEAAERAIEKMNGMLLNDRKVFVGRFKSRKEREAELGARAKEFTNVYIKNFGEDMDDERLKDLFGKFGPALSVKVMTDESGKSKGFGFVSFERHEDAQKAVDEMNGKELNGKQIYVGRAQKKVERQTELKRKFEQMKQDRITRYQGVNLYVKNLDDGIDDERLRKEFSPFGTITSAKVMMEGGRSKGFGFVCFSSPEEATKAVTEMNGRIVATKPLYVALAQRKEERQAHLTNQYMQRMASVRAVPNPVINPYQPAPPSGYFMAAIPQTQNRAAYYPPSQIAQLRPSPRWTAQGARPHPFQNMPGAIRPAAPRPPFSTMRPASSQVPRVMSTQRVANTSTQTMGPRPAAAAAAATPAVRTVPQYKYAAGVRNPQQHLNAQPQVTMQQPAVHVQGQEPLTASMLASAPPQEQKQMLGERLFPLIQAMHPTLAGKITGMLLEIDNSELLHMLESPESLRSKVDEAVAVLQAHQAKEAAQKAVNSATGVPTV
# eIF4E-4G inh: eIF4E/eIF4G interaction inhibition in translation initiation; 220,000 compounds, 0.37% hits; TR-FRET eIF4E-eIF4GI(517-606) binding, 2 h; P63073+Q04637; AID 782; inhibition, % at 21.7 µM;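 active means inhibition above about 30%, limit read from the data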;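 further: 0% = full FRET control wells and 100% = background wells lacking eIF4GI fragment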
# eIF4H inh: inhibitors of RNA binding by human eIF4H. Q15056. eIF4H fluorescence polarization binding assay. inhibition, % at 35 µM. 290,000 compounds, 0.94% hits;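 further: calls also rest on retests at 20 µM and on dose response follow-up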
# PABP FP inh: PABP-poly(A) binding inhibition; PABP-poly(A) RNA binding, fluorescence polarization; 290,000 compounds, 1% hits; calls only at 35 µM;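 further: calls also rest on retests at 20 µM and on dose response follow-up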
# Numbers without * were called inactive; i = inactive; ? = inconclusive; / = no result shown; + = active, no number. Unless noted, how the calls were made is not given here.
SMILES,PERK inh,PABP1 MLLE inh,eIF4E-4G inh,eIF4H inh,PABP FP inh
FC(F)(F)c1ccc2c(c1)NCC1CCCN21 (centres undefined),2,-8,7,53*,+
COc1ccc(NC(=O)CSCC(=O)NC2(C)CCS(=O)(=O)C2)cc1 (centres undefined),/,-8,/,-4,i
Cc1csc(SCC(=O)Nc2cc([N+](=O)[O-])ccc2F)n1,/,10,/,/,/
COc1ccc(NC(=O)Cn2ncc(Cl)c(Cl)c2=O)cc1S(=O)(=O)N1CCOCC1,0,-21,2,90,+
CC(O)CNc1cnccn1 (centres undefined),-1,10,0,63*,+
Cc1ccccc1C(=O)NC(=S)Nc1ccc(Cc2ccncc2)cc1,1,25,3,-8,i
O=[N+]([O-])c1cc(/C=N/Nc2nc3ccccc3[nH]2)c(O)cc1O,0,/,10,80*,+
O=C(NNC(=S)Nc1ccc(Br)cc1Cl)c1ccncc1,1,47*,0,16,i
CCOc1ccc(Oc2c(/C=N/NC(N)=O)c(C)nn2-c2ccccc2)cc1,-1,0,6,-4,i
Cc1cc(CN(C)Cc2c(C(=O)N3CCCCCCC3)nc3ccc(Cl)cn23)n[nH]1,1,5,3,-6,i
COc1ccc(CNCc2ccc3ccccc3c2)c(OC)c1,/,2,/,-2,i
CCCCCCNC(=O)N[C@@H](C(=O)NCCC[C@H]1CN2C(=NC[C@@H]2Cc2ccccc2)N1CCc1cccc(OC)c1)C(C)C,/,/,41*,-10,i
CCC(c1nnnn1CC1CCCO1)N(CCCO)Cc1cc2cccc(C)c2[nH]c1=O (centres undefined),-2,25,0,-12,i
O=C(C[n+]1cccc2ccccc21)c1ccc([N+](=O)[O-])cc1,0,4,4,8,i
COc1ccc(CCC(=O)Nc2c(-c3ccc(N(C)C)cc3)[nH][nH]c2=O)cc1,/,0,/,/,/
CN(C)C(=O)c1ccc(NC(=O)c2cc(-c3ccco3)nc3ccccc23)cc1,/,2,/,77*,+
COc1ccc(NC(=O)Nc2cc(C)cc(C)c2)cn1,0,66*,0,50,i
Cc1cc(N2C(=O)C(O)=C(C(=O)c3cc4ccccc4o3)C2c2ccc(OC(C)C)cc2)no1 (centres undefined),/,8,/,9,i
C/C=C/C=C\C(=O)Nc1cccc(C2=NOC3(C2)C[C@H](C(N)=O)N(C(=O)CC#N)C3)c1 (some centres undefined),/,-2,2,17,i
O=Cc1cc2ccccc2nc1SCCCF,1,8,6,1,i
COc1ccc(OC)c(Cc2nnc(CCC(=O)NCc3ccc(C)s3)o2)c1,3.3*,-12,4,-5,i
CCN(CC)CCCNC(=O)c1cc(Cl)c(NC(=O)C2=C(C)OCCS2)cc1OC,/,-12,/,93*,+
O=[N+]([O-])c1cccc(N(CC2CO2)S(=O)(=O)c2ccccc2)c1 (centres undefined),/,4,/,-4,i
O=C(COc1ccc(/C=N/NC(=O)c2ccccc2O)cc1)Nc1ccccc1,-1,9,9,61,+
Cc1ccc(NC2OC(CO)C(O)C2O)cc1[N+](=O)[O-] (centres undefined),0,10,-1,-1,i
SMILES,PERK inh,PABP1 MLLE inh,eIF4E-4G inh,eIF4H inh,PABP FP inh
COc1cccc(C(=O)C2CCCN(Cc3cccn3-c3cccnc3)C2)c1 (centres undefined),-1,-9,2,81,+
COc1ccc(NC(=O)CSCC(=O)N(C)CC(=O)Nc2cccc3ccccc23)cc1,/,-32,/,/,/
Cc1ccccc1NC(=O)CSC(N)=O,3.1*,38,-3,-4,i
CC(=O)Nc1cccc(OCC(=O)Nc2ccccc2)c1,-1,12,4,+,i
O=C(NCCN1CCN(c2ccccc2)CC1)C1CCN(S(=O)(=O)c2cccc3nsnc23)CC1,0,20,-4,0,i
O=C(COC(=O)C1CC2C=CC1C2)NCc1ccco1 (centres undefined),1,-1,14,93*,+
COc1cccc(N2CCN(Cc3nc4scc(-c5ccccc5)c4c(=O)[nH]3)CC2)c1,0,-40,0,79*,+
Cc1ccc(C(=O)N/C(=C/c2ccco2)C(=O)O)cc1,0,15,10,87*,+
O=C(/C=C/c1ccco1)NC(=S)Nc1ccccc1,/,10,/,27,i
COC(=O)C1C(O)=C(C(C)=Nc2cccc3ccccc23)C(=O)CC1(C)C (centres undefined),0,3,5,?,+
COC(=O)c1cc(OC)nc2ccc(Br)cc12,1,4,-2,3,i
O=C(N/N=C/C=C\c1ccc([N+](=O)[O-])cc1)c1cccnc1,2,-2,-5,-14,i
O=C(COc1cccc(Cl)c1Cl)NC1CC1,/,9,/,/,/
O=C(c1nc2n(n1)C(c1ccc(Cl)cc1)C=C(c1ccccc1)N2)N1CCOCC1 (centres undefined),-1,60,0,66*,+
COc1ccc(NC(=O)CSc2nc3c(sc4ccccc43)c(=O)n2CCCN2CCCC2)cc1,/,-61,/,/,/
Nc1nc2c(s1)CCc1c-2cnn1-c1ccccc1,0,-22,39*,0,i
Cn1ncc2nc[nH]c(=O)c21,1,0,-10,?,+
CN(CC(=O)Nc1cccc(F)c1)C(=O)CNS(=O)(=O)c1ccc(N(C)C)c([N+](=O)[O-])c1,/,46*,/,/,/
Cc1cccc(NC(=S)NC(=O)Cc2ccccc2)c1C,/,21,/,3,i
O=C(CCc1nc2ccccc2s1)NC1CCOC1=O (centres undefined),0,14,2,10,i
CCCCCn1c(=O)[nH]c2cc(C(=O)N3CCN(Cc4ccc5c(c4)OCO5)CC3)ccc2c1=O,-1,1,44*,1,i
Cc1ccc(S(=O)(=O)N2CCN(C(=O)COC(=O)CNC(=O)c3ccccc3F)CC2)c(C)c1,/,-15,/,/,/
OC[C@H]1O[C@@H](c2nc(-c3ccccc3Br)no2)[C@H](O)[C@@H](O)[C@H]1O,/,4,/,/,/
Cc1ccc(OC(=O)COc2ccccc2)c(-n2nc3ccccc3n2)c1,0,-5,-1,-5,i
CC1(OC(=O)CCc2ccccc2)C(=O)C=C2C=C(c3ccc(C#N)cc3)N(C(CO)CO)C=C2C1=O (centres undefined),/,25,3,45,i
COc1cc(-c2[nH]ncc2CN2CCN(Cc3cccs3)CC2)cc(OC)c1OC,1,1,90*,3,i
CCCCc1nc2sc3c(=O)[nH]c(=S)[nH]c3c2c2c1CCC2,/,-3,/,/,/
